Laboratory results: PubChem BioAssay

Experiment: MRP1 drug-resistance reversers in H69AR cells – cell-based, doxorubicin co-treatment, pilot screen (AID 601)
Conditions: H69AR cells + 2 uM doxorubicin, CellTiter-Glo, 72 h; measured here: viability with 2 uM doxorubicin; at 10 µM; stronger effect = lower value
For `Cn1c(-c2ccccc2)cnc1SCc1nc2ccccc2c(=O)[nH]1`, the viability was 82.5%. For `COc1ccc(N2C(=O)C(Cl)=C(N3CCCC3)C2=O)cc1`, the viability was 84.8%. Work on `Cc1ccc(-n2c(N)c(C(N)=O)sc2=S)cc1` yielded a viability of 88.3%. With `O=C(Nc1ccc(N2CCOCC2)c(Cl)c1)c1ccc(Br)o1` the viability was 32.4%. In the case of `NS(=O)(=O)c1ccc(CCNC(=O)c2cccnc2)cc1`, the viability is reported as 93.4%. In the case of `C[N+](C)(C)CCOP(=O)([O-])OC[C@H](O)CO`, the viability is reported as 95%. Work on `Cn1c(=O)[nH]c(=O)c2c1nc(N1CCc3ccccc3C1)n2CCSc1nc2ccccc2s1` yielded a viability of 73.7%. For `CCOC(=O)c1ccc(COC(=O)c2cc3ccccc3oc2=O)o1`, the viability was 93.1%. In the case of `CCc1c(C)c2ccc(OCC(=O)OC)cc2oc1=O`, the viability is reported as 96.9%. Work on `Cc1c(NC(=O)C(C)Oc2ncnc3ccccc23)c(=O)n(-c2ccccc2)n1C` (stereo not drawn) yielded a viability of 90%. For `COc1nc(OC)nc(N2CCC(C(=O)NCc3cccs3)CC2)n1`, the viability was 93.3%. For `CCCCOc1ccccc1C1C(C(N)=O)=C(C)Nc2nnnn21` (stereo not drawn), the viability was 86.6%. `O=C(NCCCN1CCN(Cc2ccccc2)CC1)C1CCN(c2nnc(-n3cccc3)s2)CC1` gave a viability of 84.4%. Compound `CCN(CC)CCCNC1CCS(=O)(=O)C1` (stereo not drawn) has a viability of 83.6%. Work on `N#CC1=C(N)N2C(=C(C#N)C13CCCCC3)SC1CCCCC12O` (stereo not drawn) yielded a viability of 69.4%. `COc1ccccc1CNC(=O)C(C)NS(=O)(=O)c1ccccc1` (stereo not drawn) showed a viability of 98.1%. `O=C(CSc1ccc(-c2ccccc2)nn1)N1CCOCC1` gave a viability of 82%. In the case of `Cc1oc2cc3c(C(=O)OCCN(C)C)c(C)oc3cc2c1C(=O)OCCN(C)C`, the viability is reported as 107%. In the case of `CCOc1cc(C2Nc3ccccc3C(=O)N2c2ccccc2OC)ccc1O` (stereo not drawn), the viability is reported as 94.9%. `O=C(c1cccc2c1C(=O)N(Cc1cccnc1)C2)N1CCN(c2ccccc2)CC1` gave a viability of 89.5%. In the case of `O=C(CSc1oc(-c2ccco2)nc1S(=O)(=O)c1ccccc1)NCC1CCCO1` (stereo not drawn), the viability is reported as 80.5%. `Nc1cc(=O)[nH]c(SCC(=O)Nc2ccc(Br)cc2)n1` showed a viability of 86%. Work on `CC1(C)S[C@@H]2[C@H](NC(=O)[C@H](N)c3ccccc3)C(=O)N2[C@H]1C(=O)O` yielded a viability of 91.4%. `CC(=O)Nc1nc(C)c(-c2csc(Nc3ccc(O)cc3)n2)s1` showed a viability of 18.6%. With `O=C(CCn1c(=O)oc2ccccc21)N1CCCCCC1` the viability was 93.3%. `O=C(O)CCN(CCC(=O)O)c1nnc(SCc2ccccc2)s1` gave a viability of 86.5%. In the case of `CC(=O)OCC(=O)[C@@]12OC(C)(C)O[C@@H]1C[C@H]1[C@@H]3C[C@H](F)C4=CC(=O)C=C[C@]4(C)[C@@]3(F)[C@@H](O)C[C@@]12C`, the viability is reported as 104%. In the case of `COC(=O)CCC(=O)CN`, the viability is reported as 92.8%. Work on `C=CCN=C1SCC(=O)N1S(=O)(=O)c1ccc(C)cc1` yielded a viability of 99.4%. Compound `O=C1c2ccccc2C(=O)N1CCN1CCCCC1` has a viability of 99.4%. For `CN(C)c1ccc(NC(=O)Nc2cccc(Cl)c2)cc1`, the viability was 84.7%. In the case of `COC(=O)[C@H](C)NC(=O)Nc1cccc(C(F)(F)F)c1`, the viability is reported as 95.7%. In the case of `Cc1c(C=NCCOCc2ccccc2)cnn1C`, the viability is reported as 82.2%. In the case of `COC(=O)c1cccc(Nc2cc(C)nc(-c3ccccc3O)n2)c1`, the viability is reported as 70.7%. Compound `CCN(CC)C(=O)c1ccc(O)c(OC)c1` has a viability of 101%. `CC(C)CN(CC(C)C)c1nc(N)c(C#N)c(CC#N)c1C#N` showed a viability of 73.1%. `c1cnc(NCCNc2ncccn2)nc1` showed a viability of 89%. `C=CCn1c(SCC#N)nc2c(c1=O)C(C)(C)Cc1ccccc1-2` gave a viability of 85%. `COc1cc(NS(=O)(=O)c2ccc(N)cc2)ncn1` gave a viability of 65%.

Same assay, conditions: H69AR cells, CellTiter-Glo, 72 h; compound alone cytotoxicity; at 10 µM
With `Cn1c(-c2ccccc2)cnc1SCc1nc2ccccc2c(=O)[nH]1` the viability was 101%. With `COc1ccc(N2C(=O)C(Cl)=C(N3CCCC3)C2=O)cc1` the viability was 94.7%. `Cc1ccc(-n2c(N)c(C(N)=O)sc2=S)cc1` gave a viability of 87.9%. In the case of `O=C(Nc1ccc(N2CCOCC2)c(Cl)c1)c1ccc(Br)o1`, the viability is reported as 20%. In the case of `NS(=O)(=O)c1ccc(CCNC(=O)c2cccnc2)cc1`, the viability is reported as 97.2%. Compound `C[N+](C)(C)CCOP(=O)([O-])OC[C@H](O)CO` has a viability of 96%. For `Cn1c(=O)[nH]c(=O)c2c1nc(N1CCc3ccccc3C1)n2CCSc1nc2ccccc2s1`, the viability was 75.2%. Compound `CCOC(=O)c1ccc(COC(=O)c2cc3ccccc3oc2=O)o1` has a viability of 114%. Compound `CCc1c(C)c2ccc(OCC(=O)OC)cc2oc1=O` has a viability of 94.4%. With `Cc1c(NC(=O)C(C)Oc2ncnc3ccccc23)c(=O)n(-c2ccccc2)n1C` (stereo not drawn) the viability was 97%. For `COc1nc(OC)nc(N2CCC(C(=O)NCc3cccs3)CC2)n1`, the viability was 91.9%. `CCCCOc1ccccc1C1C(C(N)=O)=C(C)Nc2nnnn21` (stereo not drawn) showed a viability of 93.3%. For `O=C(NCCCN1CCN(Cc2ccccc2)CC1)C1CCN(c2nnc(-n3cccc3)s2)CC1`, the viability was 88.7%. `CCN(CC)CCCNC1CCS(=O)(=O)C1` (stereo not drawn) showed a viability of 87.9%. For `N#CC1=C(N)N2C(=C(C#N)C13CCCCC3)SC1CCCCC12O` (stereo not drawn), the viability was 76.1%. `COc1ccccc1CNC(=O)C(C)NS(=O)(=O)c1ccccc1` (stereo not drawn) showed a viability of 87.1%. Compound `O=C(CSc1ccc(-c2ccccc2)nn1)N1CCOCC1` has a viability of 95.2%. `Cc1oc2cc3c(C(=O)OCCN(C)C)c(C)oc3cc2c1C(=O)OCCN(C)C` showed a viability of 90.4%. Work on `CCOc1cc(C2Nc3ccccc3C(=O)N2c2ccccc2OC)ccc1O` (stereo not drawn) yielded a viability of 95%. For `O=C(c1cccc2c1C(=O)N(Cc1cccnc1)C2)N1CCN(c2ccccc2)CC1`, the viability was 93.3%. With `O=C(CSc1oc(-c2ccco2)nc1S(=O)(=O)c1ccccc1)NCC1CCCO1` (stereo not drawn) the viability was 86.5%. Compound `Nc1cc(=O)[nH]c(SCC(=O)Nc2ccc(Br)cc2)n1` has a viability of 90.5%. `CC1(C)S[C@@H]2[C@H](NC(=O)[C@H](N)c3ccccc3)C(=O)N2[C@H]1C(=O)O` gave a viability of 107%. Compound `CC(=O)Nc1nc(C)c(-c2csc(Nc3ccc(O)cc3)n2)s1` has a viability of 13.3%. With `O=C(CCn1c(=O)oc2ccccc21)N1CCCCCC1` the viability was 98.3%. With `O=C(O)CCN(CCC(=O)O)c1nnc(SCc2ccccc2)s1` the viability was 93.6%. `CC(=O)OCC(=O)[C@@]12OC(C)(C)O[C@@H]1C[C@H]1[C@@H]3C[C@H](F)C4=CC(=O)C=C[C@]4(C)[C@@]3(F)[C@@H](O)C[C@@]12C` showed a viability of 106%. With `COC(=O)CCC(=O)CN` the viability was 88.6%. For `C=CCN=C1SCC(=O)N1S(=O)(=O)c1ccc(C)cc1`, the viability was 113%. `O=C1c2ccccc2C(=O)N1CCN1CCCCC1` showed a viability of 103%. In the case of `CN(C)c1ccc(NC(=O)Nc2cccc(Cl)c2)cc1`, the viability is reported as 88.7%. Work on `COC(=O)[C@H](C)NC(=O)Nc1cccc(C(F)(F)F)c1` yielded a viability of 89.9%. `Cc1c(C=NCCOCc2ccccc2)cnn1C` gave a viability of 96.2%. `COC(=O)c1cccc(Nc2cc(C)nc(-c3ccccc3O)n2)c1` gave a viability of 64.4%. With `CCN(CC)C(=O)c1ccc(O)c(OC)c1` the viability was 101%. In the case of `CC(C)CN(CC(C)C)c1nc(N)c(C#N)c(CC#N)c1C#N`, the viability is reported as 86.7%. `c1cnc(NCCNc2ncccn2)nc1` gave a viability of 99.8%. For `C=CCn1c(SCC#N)nc2c(c1=O)C(C)(C)Cc1ccccc1-2`, the viability was 78.8%. With `COc1cc(NS(=O)(=O)c2ccc(N)cc2)ncn1` the viability was 92%.
